GPR151 activ: activators of human GPR151; AID 1508602; PathHunter beta-arrestin GPR151 cells, luminescence; hit rate 1% among 650,000; activation, % at 11.2 µM; in the data active means activation above about 4.9%
Target sequence (Q8TDV0 whole entry, looked up): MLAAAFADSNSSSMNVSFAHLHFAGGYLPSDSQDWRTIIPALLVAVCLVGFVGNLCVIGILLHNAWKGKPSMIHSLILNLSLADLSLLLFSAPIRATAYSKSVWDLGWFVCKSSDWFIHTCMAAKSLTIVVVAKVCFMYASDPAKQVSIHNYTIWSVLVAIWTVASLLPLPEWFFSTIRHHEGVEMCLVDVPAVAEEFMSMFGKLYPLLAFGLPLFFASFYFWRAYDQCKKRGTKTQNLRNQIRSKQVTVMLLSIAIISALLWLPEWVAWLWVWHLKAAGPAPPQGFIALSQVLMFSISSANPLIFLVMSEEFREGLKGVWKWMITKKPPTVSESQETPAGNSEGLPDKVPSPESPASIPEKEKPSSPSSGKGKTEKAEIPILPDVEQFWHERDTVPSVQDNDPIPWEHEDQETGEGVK
MITF inh: blocks human microphthalmia-associated transcription factor; hit rate 0.91% among 650,000; AlphaScreen MITF homodimerization, bead proximity signal; inhibition, % at 2.6 µM; in the data active means inhibition above about 50%
FBW7 act: human FBW7 E3 ligase activation, primary screen; normalized activity (activation), % at 26.1 µM; Q969H0; AlphaScreen FBW7–phospho-cyclin E peptide binding, activator screen; hit rate 0.13% among 650,000; in the data active means normalized activity above about 1.9%;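 further: purified mutant Fbw7 with reduced substrate affinity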
TEAD-YAP block: TEAD-YAP interaction inhibition; HEK-TIYL cells, TEAD-Gal4/YAP UAS-luciferase luminescence; inhibition, % at 9.12 µM; hit rate 1.4% among 640,000; in the data active means inhibition above about 32%
Hits are given with their value; - = inactive. Shown are actives, neighbours in structure and some others; about 3.5% of the full set was active somewhere.

SMILES	GPR151 activ	MITF inh	FBW7 act	TEAD-YAP block
COc1ccc(/C=C/c2nn3c(Cn4cnc5ccccc54)nnc3s2)cc1	-	-	-	38.5
Cc1ccc(C(=O)Nc2sc3c(c2C(=O)O)CCCC3)o1	-	-	-	40
COc1cc(C=O)ccc1OCCCOc1ccc([N+](=O)[O-])cc1Cl	-	-	-	-
CCOc1ccc(C2=NNC(=O)CC2)cc1	-	-	-	-
c1ccc(-c2nc(NCc3nc4ccccc4[nH]3)c3ncn(-c4ccsc4)c3n2)cc1	-	-	-	58
CC(NC1CCN(c2cccc(NC(=O)c3ccncc3)c2)CC1)c1ccc(Cl)cc1 (stereo not drawn)	-	-	-	35.8
CN1CC(=O)N2CCN(C(=O)c3cccc4ccccc34)C[C@@H]2C1=O	-	-	-	-
CCCC(=O)Nc1ccc(OC)c(Cl)c1	-	-	-	-
COc1ccc(N2CC(c3nc(-c4cc(OC)c(OC)c(OC)c4)no3)CC2=O)cc1Cl (stereo not drawn)	-	-	-	-
C#CC(O)(c1ccc(OC)cc1)c1ccc(OC)c2ccccc12 (stereo not drawn)	-	-	-	56
CC(=O)c1cccc(NC(=O)CCl)c1	-	-	-	99
COc1ccc(-n2ncc3c(Nc4cc(C)ccc4C)ncnc32)cc1	-	-	-	40
CCOc1ccc(NC2=NC(C(=O)Nc3ccccc3)CC(=O)N2)cc1 (stereo not drawn)	-	-	-	-
COc1ccc2cc3c(N)nn(C(=O)c4ccc(Br)o4)c3nc2c1	-	-	-	43
Cc1ccc(/C=C(\C#N)C(=O)Nc2cccc([N+](=O)[O-])c2)o1	-	-	-	-
Cc1cc(-c2ccc(NC(=O)[C@H]3COc4ccccc4O3)cc2)ccn1	-	-	-	75
COc1ccc(Cc2noc(C3CCCCC3)n2)cc1	-	-	-	-
CC1=NN(c2cccc(C(=O)O)c2)C(=O)/C1=C\c1ccc(-c2cccc(C(=O)O)c2)o1	-	62	-	-
CC(C)CC(=O)Nc1nc2ccc(S(=O)(=O)N3CCCCC3)cc2s1	-	-	-	51.9
CCCOC(=O)c1c(C)oc2c1cc(NS(=O)(=O)c1ccc(OCC)cc1)c1ccccc12	-	-	-	53
c1cncc(CNc2ccn3ncc(-c4cccc5ccccc45)c3n2)c1	-	-	-	-
O=C(NCc1ccccc1)c1ccc(CS(=O)c2ccc(Br)cc2)o1 (stereo not drawn)	-	-	-	-
Cc1cccn2c(=O)c(C=O)c(Nc3ccc(Cl)cc3)nc12	-	-	-	-
Cc1ccc(Nc2nc(-c3ccccn3)cs2)cc1	-	-	-	55
O=C1CCCC2=C1C(c1cccc(F)c1Br)n1c(nc3ccccc31)N2 (stereo not drawn)	-	-	-	36
SMILES	GPR151 activ	MITF inh	FBW7 act	TEAD-YAP block
O=C(N/N=C/c1ccc([N+](=O)[O-])o1)c1ccc(F)cc1	-	-	-	37
Oc1oc(-c2ccccc2Br)nc1C=Nc1ccc(Br)cc1	-	-	-	-
FC(F)(F)c1cccc(N=c2oc3ccc(Br)cc3cc2-c2nc3ccccc3[nH]2)c1	-	-	-	-
O=C(c1cc(-c2ccc(O)cc2)on1)N1CCCCCC1	-	-	-	50
CC(=O)N1CCc2cc(S(=O)(=O)NC(C(=O)NCc3ccc(F)cc3)C(C)C)ccc21 (stereo not drawn)	-	-	-	-
COc1ccc(-n2nc(C(=O)NCC(=O)Nc3ccc(F)cc3)c3ccccc3c2=O)cc1OC	-	-	-	-
CN(Cc1ccccc1)S(=O)(=O)c1ccc(OCC(=O)N2CCCCCC2)cc1	-	-	-	-
CCOc1ccccc1OCC(=O)N/N=C(\CCC(=O)O)c1ccccc1	-	-	-	59.4
CCCCCCCC(=O)Nc1ccc(C(=O)Nc2ccc(O)c(C(=O)O)c2)cc1	-	-	4.1	-
COc1cc(C2C(C#N)=C(N)N(N(C)C)C3=C2C(=O)CC(c2ccccc2)C3)cc(OC)c1OC (stereo not drawn)	-	-	-	57
O=C(Nc1nc2c(s1)CN(Cc1ccccc1)CC2)c1ccc2ccccc2c1	-	-	-	32.9
O=C(NCc1cccs1)c1ccc(Cn2ccnc2)cc1	-	-	-	-
CC(C)CS(=O)(=O)Nc1ccc2c(c1)CCCN2S(=O)(=O)c1ccccc1	-	-	-	-
O=C1CCCC2=C1C(c1cc(Br)ccc1O)C1C(=O)c3ccccc3C1=N2 (stereo not drawn)	-	-	-	49.6
Cc1ccc2c(nc3s/c(=C\c4ccc(-c5ccc(F)cc5F)o4)c(=O)n32)c1C	-	-	-	-
Cc1ccc(C(=O)/C=C/Nc2cccc(O)c2)cc1	-	-	-	92.4
CCC(C)c1ccc(NS(=O)(=O)c2cccc([N+](=O)[O-])c2)cc1 (stereo not drawn)	-	-	-	-
O=C(N/N=C\c1ccccc1[N+](=O)[O-])c1n[nH]c2c1CCCC2	-	-	-	54
CCn1c(=O)cc(OCC(=O)Nc2ccc(Oc3ccccc3)cc2)c2ccccc21	-	-	-	-
CCOC(=O)c1c(NC(=O)CSc2nnc(CNC(=O)c3cccc(F)c3)n2-c2ccc(OCC)cc2)sc2c1CCC2	-	-	-	-
COc1ccc2c(c1)CC/C2=N\OC(=O)c1ccc(OC)c([N+](=O)[O-])c1	-	-	-	-
COc1ccccc1CC(=O)N1CCCC1c1nc2ccccc2[nH]1 (stereo not drawn)	-	-	-	-
O=C(Nc1ccc(N2CCN(C(=O)c3ccco3)CC2)cc1)c1cccc2ccccc12	-	-	-	54.5
CCOc1cc(N2CCOCC2)c(OCC)cc1NC(=O)CN(CC)C1CCCCC1	-	-	-	-
COc1ccc(-c2csc(Nc3cccc([N+](=O)[O-])c3)n2)cc1	-	-	-	-
SMILES	GPR151 activ	MITF inh	FBW7 act	TEAD-YAP block
COC(=O)C1=CN(Cc2cccs2)C=C(C(=O)OC)C1c1cc(OC)ccc1OC	-	-	-	-
O=c1cc(O)cc(/C=C/c2ccc(O)c(O)c2)o1	-	86.3	-	-
O=C(Nc1cccc(C(=O)O)c1)/C(=C/c1ccc([N+](=O)[O-])cc1)NC(=O)c1ccccc1	-	-	-	-
CC1=C/C(=C\c2c(O)n(Cc3ccco3)c(=S)[nH]c2=O)C(C)=N1	-	84	-	-
COc1cc(C2C3=C(CCCC3=O)Nc3ccc4nc(C)ccc4c32)ccc1OC(C)=O (stereo not drawn)	-	-	-	-
CCc1ccc(C2=CC(c3ccccc3F)n3c(nc4ccccc43)N2)cc1 (stereo not drawn)	-	-	-	68
CCOC(=O)COc1ccc(S(=O)(=O)Nc2c(F)cccc2F)cc1	-	-	-	-
c1ccc(Nc2nc(-c3ccc(N4CCOCC4)nc3)nc3c2ncn3-c2ccccc2)cc1	-	-	-	-
CCCCOC(=O)c1cccc(N2C(=O)c3cc(Cl)c(Cl)cc3C2=O)c1	-	-	-	-
COc1ccc(/C=C\c2nc(O)c([N+](=O)[O-])c(=O)[nH]2)cc1O	-	-	-	-
COc1ccc(C(=O)NC2CCN(CC(=O)Nc3cccc(Cl)c3Cl)CC2)cc1	-	-	-	-
COc1ccc2nc(C)cc(Nc3ccc(O)cc3)c2c1	-	-	-	34
COc1ccc(-c2nc(NCCc3ccc(O)cc3)c3ncn(-c4ccccc4)c3n2)cc1	-	-	-	-
CCOc1cc(C(=O)Nc2cc(-c3nc4cc(C)ccc4o3)ccc2Cl)cc(OCC)c1OCC	-	-	-	-
O=c1[nH]c(=O)n(-c2cccc(Cl)c2)c(O)c1/C=N/c1nnc(-c2ccc(Cl)cc2Cl)s1	-	-	-	-
COc1ccc2nc(Nc3nc(-c4cccnc4)cs3)sc2c1	-	-	-	-
